The values below come from PubChem BioAssay (NCI).

Experiment in all cases: NCI-60 one-dose screen, 48 h (100 = growth as untreated, 0 = no growth, -100 = all killed)
Common to all, as to settings: 10 µM unless noted

Test [1] has as its system NCI-H23 lung.
The subject of test [2] is NCI-H226 lung.
Test [3] concerns NCI-H322M lung.
Test [4] concerns HOP-62 NSCLC.
In test [5] the test system is NCI-H460 lung.
In test [6] the test system is HOP-92 NSCLC.
Test [7] has as its system NCI-H522 lung.
For test [8], the system named is A549/ATCC NSCLC.
Test [9] has as its system 786-0 renal.
Test [10] concerns COLO 205 colon.

This is part of a sample that, as a whole, favours compounds with a hit. Of some 83,000 tested, about 20% had one in any assay.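 Plates (96-well) were seeded with cells, treated with compound at one concentration, and incubated for 48 hours before percent growth was determined.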 Values without a mark were called inactive. The source made the active and inactive calls. How the source made its calls: active means growth percent below 10; inactive means the rest.

Turning to `CCN1CCN(CC(=O)Nc2nc3ccc(NCc4ccc(Cl)cc4)cc3s2)CC1`, the growth was 69.2% in test [1]; 60% in [2]; 79.4% in test [3]; 77.6% in [4]; 54.7% in test [5]; 31.6% in [6]. Besides, the growth in [7] was 86.3%; in test [8] it was 61.5%; in test [9], 73%; in test [10], 23.8%.
Take `c1ccc(-c2nnc(-c3c[nH]c4ncccc34)s2)cc1`: the growth in test [1] is 92.6%; in test [2], 87.9%; in test [3], 95.7%; in [4], 98.6%; in [5], 96.4%; in test [6], 104%. In addition, the growth in [7] is 87.7%; in [8], 95.6%; in test [9], 104%; in test [10], 115%.
Consider `CNC(=O)c1cc(Oc2cccc3nc(NC(=O)Nc4cc(C(F)(F)F)cc(C(F)(F)F)c4)ccc23)ccn1`, for which the growth in test [1] is 50.8%; in test [2] it was 43.1%; in test [3], 25.5%; in test [4] it was 6.73% (active); in [5], 34.9%; in test [6] it was -23.7% (active). The growth was 24.3% in [7], 18.6% in test [8], -35.6% (active) in test [9] and 53.9% in test [10].
Regarding `C#CC(OC(=O)N(C)C)(c1ccccc1)c1ccc(F)cc1` (stereo not given), the growth was 98.7% in test [1]; 89.7% in test [2]; 128% in test [3]; 116% in test [4]; 96.7% in test [5]; 92.9% in test [6]. For the same molecule, the growth in [7] is 83.2%; in [8], 75%; in test [9] it was 120%; in [10], 158%.
Consider `CCOC(=O)c1nn(C2CCCCO2)c2ccc(NC(=O)Cn3nnc4ccccc43)cc12` (stereo not given), for which the growth in [1] was 102%; in test [2], 109%; in test [3] it was 96.9%; in test [4] it was 98.8%; in test [5], 100%; in [6], 111%. The growth is 102% in test [7], 102% in [8], 90.9% in test [9] and 120% in test [10].
As to `C=C(C)[C@@H]1CC[C@]2(C(N)=O)CC[C@]3(C)[C@H](CC[C@@H]4[C@@]5(C)CC[C@H](O)C(C)(C)[C@@H]5CC[C@]43C)[C@@H]12`, the growth is -27.1% [100 µM] (active) in test [1]; -50.5% [100 µM] (active) in [2]; -58.9% [100 µM] (active) in [3]; -72.2% [100 µM] (active) in [4]; -37.5% [100 µM] (active) in test [5]; -62.8% [100 µM] (active) in test [6]. The growth in [7] is -53.8% [100 µM] (active); in test [8], -69.3% [100 µM] (active); in test [9] it was -72.2% [100 µM] (active); in [10], -66.2% [100 µM] (active).
With `CC[C@@](C)(NC(=O)[C@H](C)NC(=O)CCNC(=O)C(C)(C)NC(=O)[C@H](C)NC(=O)[C@@H]1CCCN1C(=O)[C@@](C)(CC)NC(=O)[C@H](Cc1ccccc1)NC(=O)C1CCCN1C(=O)C(C)(C)NC(=O)C1CCCN1C(=O)C(C)(C)NC(C)=O)C(=O)NCCC(=O)N[C@@H](CC(C)C)C(=O)NC(C)(C)C(=O)NCCC(=O)N[C@@H](CC(C)C)C(=O)NC(C)(C)C(=O)NC(C)(C)C(=O)N[C@@H](CC(C)C)C(=O)NCCC(=O)NCO` (stereo not given in full), the growth in [1] was -89.5% (active); in [2] it was -97% (active); in test [3], -87.9% (active); in [4] it was -92% (active); in [5], -78.1% (active); in [6] it was -94.7% (active). The growth in test [7] was -84.2% (active); in [8], -81.3% (active); in test [9] it was -94.6% (active); in test [10] it was -87.9% (active).
As to `CCOC(=O)c1cc(C(=O)c2ccc(OC)c(OC)c2)n2ccc(-c3ccccn3)cc12`, the growth in test [1] was 78%; in [2], 49.9%; in [3], 58.7%; in [4], 53.1%; in test [5], 17.9%; in [6], 41.6%. Also, the growth in [7] is -3.85% (active); in [8], 47.5%; in [9], 101%; in [10] it was 65.5%.
Consider `CCNc1cc2c(cc1Br)-c1ccccc1C2=O`, for which the growth is 86% in [1]; 92.3% in test [2]; 87.9% in [3]; 92.3% in test [4]; 96.8% in test [5]; 84.9% in test [6]. Also, the growth in [7] is 93.6%; in test [8], 96.3%; in [9], 109%; in test [10] it was 111%.
As to `CCN(CC)CC(C)Nc1ccc(C)c2sc3ccccc3c(=O)c12` (stereo not given), the growth in test [1] is 65.9%; in test [2], 74.2%; in test [3], 91.8%; in test [4] it was 76.3%; in test [5], 19.5%; in [6], 38.2%. Moreover, the growth in test [7] is 64.8%; in test [8], 32.7%; in test [9] it was 53.1%; in test [10], 37.9%.
For the molecule `CC(C)c1ccc(C(=O)Nc2sc3c(c2C#N)CCC(=O)C3)cc1`, the growth in test [1] was -5.74% (active); in [2] it was 50.5%; in [3], 71.9%; in [4] it was 36.9%; in test [5], 3.31% (active); in test [6], -52.2% (active). The growth is -36.7% (active) in test [7], 15% in test [8], 8.77% (active) in [9] and -36.5% (active) in test [10].
With `CC(C)[C@H]1CCC2=C3CC[C@]45OC(=O)[C@@]6(CCC(C)(C)C[C@H]64)CC[C@@]5(C)[C@]3(C)CC[C@@]21C`, the growth was 54.4% [100 µM] in [1]; 68.4% [100 µM] in [2]; 94.5% [100 µM] in test [3]; 76.3% [100 µM] in test [4]; 71.8% [100 µM] in test [5]; 19.9% [100 µM] in test [6]. In addition, the growth in test [7] is 55.7% [100 µM]; in test [8], 67.1% [100 µM]; in test [9] it was 69.3% [100 µM]; in test [10], 97% [100 µM].
As for `COC(=O)c1c(C)[nH]c(/C=C2\N=C(c3ccc[nH]3)C=C2OC)c1C`, the growth in test [1] is 10%; in [2] it was -16% (active); in test [3] it was -2.96% (active); in test [4], -17.5% (active); in [5], 4.82% (active); in test [6] it was -41.8% (active). Moreover, the growth is -60.1% (active) in test [7], -24.4% (active) in test [8], -27.7% (active) in test [9] and -54.2% (active) in test [10].
